# Laboratory results: PubChem BioAssay (NCATS)
# Records with an inconclusive call do not appear. Where a call stands in place of a potency, no number is given. Calls of active or inactive are those of the source. Calls come from the whole dose curve; as a rule, active = well fitted inhibition curve with a large enough effect; inconclusive = small, poorly fitted or top-dose-only effect; inactive = flat fitted curve, though single readings scatter. Peptide text beside a SMILES is read from it.
# What was measured:
# [1] = qHTS for identification of novel therapeutic agents for treatment of microphthalmiaassociated transcription factor (MiT) renal cell carcinoma (RCC) (AID 1963991); conditions: CellTiter-Glo, 48 h, stronger effect = lower value
# Summary of the method: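 UOK109/UOK124/UOK145 (TFE3 fusions, three partners); 500 cells/well; MIPE v4.0, 1912 cpds, 11 conc.; 48 h, 37 C; CellTiter-Glo, 15 min RT; lum. Norm.: DMSO 100%, empty 0%.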
# [2] = qHTS profiling for inhibitors of Plasmodium falciparum proliferation (AID 504749); note: nearly all actives have a fitted effect of over 60% in size; note: potency is the fitted concentration of half-maximal effect; conditions: P. falciparum in erythrocytes, SYBR Green DNA, 72 h
# Summary of the method: (§1)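 Quantitative HTS: compounds pinned into medium, infected erythrocytes added (0.3% parasitemia, 2.5% hematocrit), 72 h culture at 37 C under 5% CO2. Saponin/Triton lysis with SYBR Green I, overnight RT, then fluorescence read.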
# [3] = system: 3D7; assay: as above; conditions: P. falciparum in erythrocytes, SYBR Green DNA, 72 h; series mostly up to 28.7 µM
# Summary of the method: as §1
# [4] = system: AA1029; assay: as above; conditions: P. falciparum in erythrocytes, SYBR Green DNA, 72 h; series mostly up to 28.7 µM
# Summary of the method: as §1
# [5] = system: AS120; assay: as above; conditions: P. falciparum in erythrocytes, SYBR Green DNA, 72 h; series mostly up to 28.7 µM
# Summary of the method: as §1
# [6] = system: ATS189; assay: as above; conditions: P. falciparum in erythrocytes, SYBR Green DNA, 72 h; series mostly up to 28.7 µM
# Summary of the method: as §1
# [7] = system: ATS95; assay: as above; conditions: P. falciparum in erythrocytes, SYBR Green DNA, 72 h; series mostly up to 28.7 µM
# Summary of the method: as §1
# [8] = system: C2A; assay: as above; conditions: P. falciparum in erythrocytes, SYBR Green DNA, 72 h; series mostly up to 28.7 µM
# Summary of the method: as §1
# [9] = system: CP185; assay: as above; conditions: P. falciparum in erythrocytes, SYBR Green DNA, 72 h; series mostly up to 28.7 µM
# Summary of the method: as §1
# [10] = system: 7G8; assay: as above; conditions: P. falciparum in erythrocytes, SYBR Green DNA, 72 h; series mostly up to 28.7 µM
# Summary of the method: as §1
# [11] = TFE3-RCC UOK109 viability, measured here: UOK109 Z-AUC
# [12] = TFE3-RCC viability, measured here: UOK124 Z-AUC
# [13] = TFE3-RCC viability, measured here: UOK145 Z-AUC
# [14] = at 28.7 µM (top of the series), parasite line A
# [15] = at 28.7 µM (top of the series), parasite line B
# [16] = at 12.8 µM (top of the series), parasite line A
# [17] = at 12.8 µM (top of the series), parasite line B
SMILES,"z-score [1, 11]","z-score [1, 12]","z-score [1, 13]","activity, negative = inhibition [2, 14]","activity, negative = inhibition [2, 15]",Potency [3],Potency [4],Potency [5],Potency [6],Potency [7],Potency [8],Potency [9],Potency [10],"activity, negative = inhibition [2, 16]","activity, negative = inhibition [2, 17]",Potency ([2]; parasite line A),Potency ([2]; parasite line B)
Cc1cc2c(s1)Nc1ccccc1N=C2N1CCN(C)CC1,0.52,0.714,0.593,6.07% (inactive),8.04% (inactive),inactive,inactive,inactive,inactive,inactive,inactive,inactive,–,–,–,–,–
O=C(NCCO[N+](=O)[O-])c1cccnc1,1.2,0.824,0.646,22.6% (inactive),3.27% (inactive),inactive,inactive,inactive,inactive,inactive,inactive,inactive,inactive,–,–,–,–
O=c1oc2cc(O)ccc2s1,0.879,0.455,1.32,-2.41% (inactive),-10.3% (inactive),inactive,inactive,inactive,inactive,inactive,inactive,inactive,–,–,–,–,–
Nc1cc(C(Cl)=C(Cl)Cl)c(S(N)(=O)=O)cc1S(N)(=O)=O,1.83,0.22,0.781,–,–,inactive,inactive,–,inactive,inactive,inactive,inactive,inactive,-2.96% (inactive),1.59% (inactive),–,–
COC(=O)[C@H](Cc1ccccc1)NC(=O)[C@@H](N)CC(=O)O (H-Asp-Phe-OMe),0.591,0.672,0.618,5.55% (inactive),9.71% (inactive),inactive,inactive,inactive,inactive,inactive,inactive,inactive,inactive,–,–,–,–
O=P(O)(O)C(O)(Cn1ccnc1)P(=O)(O)O,–,–,–,8.24% (inactive),-1.43% (inactive),inactive,inactive,inactive,inactive,inactive,inactive,inactive,inactive,–,–,–,–
CN(C)c1ccc2nc3ccc(=[N+](C)C)cc-3sc2c1,–,–,–,–,–,39.8 nM (active),79.4 nM (active),63.1 nM (active),79.4 nM (active),70.8 nM (active),141 nM (active),89.1 nM (active),2.8 nM (active),–,–,44.7 nM (active),63.1 nM (active)
O=C(O)CCNC(=O)c1ccc(N=Nc2ccc(O)c(C(=O)O)c2)cc1,1.03,0.51,0.488,4.07% (inactive),9.54% (inactive),inactive,inactive,inactive,inactive,inactive,inactive,inactive,inactive,–,–,–,–
N=C(N)c1ccc2cc(OC(=O)c3ccc(N=C(N)N)cc3)ccc2c1,0.107,-0.0134,0.0541,–,–,–,–,–,–,–,–,–,11200 nM (active),–,–,–,–
CS(=O)(=O)OCCCCOS(C)(=O)=O,1.01,2.44,1.02,5.89% (inactive),-1.27% (inactive),inactive,inactive,inactive,inactive,inactive,inactive,inactive,inactive,–,–,–,–
CN(C)CCc1c[nH]c2ccc(Cn3cncn3)cc12,0.0634,0.723,0.764,15.9% (inactive),-0.428% (inactive),inactive,inactive,inactive,inactive,inactive,inactive,inactive,inactive,–,–,–,–
CCCCc1ccc2nc(NC(=O)OC)[nH]c2c1,–,–,–,–,–,inactive,inactive,inactive,inactive,inactive,inactive,inactive,inactive,2.35% (inactive),6.2% (inactive),–,–
c1ccc2[nH]c(-c3cscn3)nc2c1,-0.345,0.601,-0.852,–,-25.8% (inactive),inactive,inactive,inactive,–,inactive,inactive,–,inactive,–,–,–,–
COCCCOc1ccnc(CS(=O)c2nc3ccccc3[nH]2)c1C (stereo not given),0.673,0.741,0.739,-29% (inactive),-20.3% (inactive),inactive,inactive,inactive,inactive,inactive,inactive,inactive,–,–,–,–,–
Cc1c(OCC(F)(F)F)ccnc1CS(=O)c1nc2ccccc2[nH]1 (stereo not given),0.51,0.775,0.275,-19.3% (inactive),-5.11% (inactive),inactive,inactive,inactive,inactive,inactive,inactive,inactive,–,–,–,–,–
CC(C)c1ccc2oc3nc(N)c(C(=O)O)cc3c(=O)c2c1,0.102,0.464,0.404,-29.9% (inactive),-11.5% (inactive),inactive,–,–,inactive,inactive,inactive,inactive,–,–,–,–,–
NNc1nncc2ccccc12,-0.0991,0.525,0.517,–,–,–,inactive,–,3550 nM (active),inactive,inactive,inactive,891 nM (active),-1.16% (inactive),-10.3% (inactive),–,–
